The values that follow come from PubChem BioAssay AID362 (NMMLSC, 2006).

In all, about 4,300 compounds went through this assay and about 60 (1%) were called active.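 How the source made its calls: active means inhibition of labelled peptide binding to the formyl peptide receptor of at least 65%; inactive means the rest.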 Shown is part of a subset that was picked to be rich in actives.

Chain of fMet-Leu-Phe receptor (Homo sapiens) (P21462 whole entry, looked up): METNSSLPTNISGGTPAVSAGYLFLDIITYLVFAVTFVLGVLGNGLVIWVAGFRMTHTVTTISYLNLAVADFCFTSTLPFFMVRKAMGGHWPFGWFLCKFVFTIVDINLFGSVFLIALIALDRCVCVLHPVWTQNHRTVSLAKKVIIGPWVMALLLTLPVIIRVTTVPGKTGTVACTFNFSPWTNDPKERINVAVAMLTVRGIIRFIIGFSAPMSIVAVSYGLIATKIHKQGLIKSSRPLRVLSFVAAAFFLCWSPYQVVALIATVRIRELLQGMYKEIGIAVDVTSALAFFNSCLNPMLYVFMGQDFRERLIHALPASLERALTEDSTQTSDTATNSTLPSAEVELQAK

This test has as its target fMet-Leu-Phe receptor (Homo sapiens) (UniProt P21462). Description: FPR binders displacing fluorescent formyl peptide, primary screen, U937-FPR cells, fMLFK-FITC, flow cytometry (AID 362).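 On inhibition: plate controls were buffer control wells for no effect and unlabeled fMLFF blocking peptide for full effect; higher means less cell fluorescence so more probe displaced.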 Particulars: fMLFK-FITC displacement; stronger effect = higher value, concentration not given here.
Regarding `CNC(=O)C1CCC(CNS(=O)(=O)c2ccc(NC(C)=O)cc2)CC1` (configuration not stated), the inhibition entry was “inactive”. Then `CC(C)c1ccc(C2C3=C(CC(C)(C)CC3=O)Nc3[nH]n(-c4ccccc4)c(=O)c32)cc1` (configuration not stated), with 57% (inactive); and `CCC(C)C(Nc1ncnc2sc3c(c12)CCC3)C(=O)O` (configuration not stated), with 0.8% (inactive). With `CCSCCOC(=O)C1=C(C)NC2=C(C(=O)C(C(=O)OC)C(C)C2)C1c1c(F)cccc1Cl` (configuration not stated), the inhibition result was “inactive”. With `CCOC(=O)c1c(NC(=O)C2C3CCC(C3=C(C)C)C2C(=O)O)sc2c1CCCCCCC2` (configuration not stated) the figure was 95.1% (active); with `CC1(C)CC(=O)C(C(c2ccco2)C2C(=O)CC(C)(C)CC2=O)C(=O)C1`, 30.9% (inactive); with `CCN(CC)CCOC(=O)NCC1CC(C(C)=O)C1(C)C` (configuration not stated), 8.3% (inactive). Turning to `O=S(=O)(NC1CCCC1)c1cccc2nsnc12`, the inhibition entry is “inactive”.

As to `O=C1c2cccc3cccc(c23)C(=O)N1CC1CCN(C(=O)C23CC4CC(CC(C4)C2)C3)CC1`, the inhibition entry was “inactive”. On to `CC1=C(C)CS(=Nc2ccccc2[N+](=O)[O-])N(S(=O)(=O)c2ccccc2)C1` (configuration not stated), for which the inhibition result is “inactive”. With `CCN(Cc1ccccc1)Cc1c(O)ccc2c(=O)c(Oc3ccc(OC)cc3)c(C(F)(F)F)oc12` the entry was “inactive”.

Consider `O=C(CCCN1C(=O)c2cccc3cccc(c23)C1=O)N1CCC(CN2C(=O)c3cccc4cccc(c34)C2=O)CC1`, for which the inhibition result was “inactive”. Then `CC(C)(C)c1cc(NS(=O)(=O)c2ccc([N+](=O)[O-])cc2)cc(C(C)(C)C)c1O`, with 68% (active).

In the case of `COc1cc2c(C(=O)N(C)c3cccc(Cl)c3)cn(CC(C)C)c(=O)c2cc1OC`, the inhibition entry was “inactive”.

On to `O=C(CSc1nc(-c2ccccc2)nc2c1CCCC2)N1CCOCC1`, for which the inhibition entry is “inactive”. With `COC(=O)CC/C(O)=C1\C(=O)CC(C)(C)CC1=NCCc1ccc(OC)c(OC)c1` the figure was 3.2% (inactive). Then `O=C(O)C1CCCCC1C(=O)N1CCN(C/C=C/c2ccccc2)CC1` (configuration not stated), with “inactive”; and `CC(=O)N1c2ccc(S(=O)(=O)N(CC(C)C)CC(C)C)cc2CC1C` (configuration not stated), with “inactive”; and `CC(c1ccccc1)N1C(=O)/C(=C/c2c(N3CCCCC3)nc3ccccn3c2=O)SC1=S` (configuration not stated), with “inactive”.

With `CCN(CC)CC(=O)N1CCCc2c1c(=O)oc1ccc(OC(C)=O)cc21`, the inhibition result was “inactive”. With `CCOC(=O)c1c(NC(=O)C2CCCCC2C(=O)O)sc2c1CCC(C(C)(C)C)C2` (configuration not stated) the figure was 71.7% (active); with `Cc1cc(C)c(S(=O)(=O)NCC2CCC(C(=O)NCC3CCCO3)CC2)c(C)c1` (configuration not stated), “inactive”. As for `CCOc1cc(C2C(C(=O)OC3CCCCCC3)=C(C)NC3=C2C(=O)CCC3)cc([N+](=O)[O-])c1O` (configuration not stated), the inhibition was 66.4% (active). As for `CCCc1cc2c(=O)c(-c3cc4ccccc4o3)coc2cc1OC(C)=O`, the inhibition was 33.7% (inactive). Consider `COc1ccc(Oc2c(C(F)(F)F)oc3cc(OC(C)C(=O)OCCC(C)C)ccc3c2=O)cc1` (configuration not stated), for which the inhibition was 8% (inactive). Then `CCOc1cc(C2C3=C(CC(C)(C)CC3=O)OC3=C2C(=O)CC(C)(C)C3)ccc1OC(=O)c1cccc(OC)c1`, with “inactive”. Then `CCCN(CCC)CCNC(=O)c1cn(CC(C)C)c(=O)c2cc(OC)c(OC)cc12`, with “inactive”; and `CCOC(=O)c1c(NC(=O)C2CCCCC2C(=O)O)sc(C)c1-c1ccc(C(C)(C)C)cc1` (configuration not stated), with 29.4% (inactive). In the case of `CCC(C)C(NC(=O)C(CC(=O)OCc1ccccc1)NC(=O)OC(C)(C)C)C(=O)NC(Cc1ccccc1)C(N)=O` (configuration not stated), the inhibition result is “inactive”. Turning to `CCOC(=O)c1cnc2ccc(OCC)cc2c1N1CCCCCC1`, the inhibition is 25.2% (inactive). Then `CC(C)(C)c1cc(NS(=O)(=O)c2ccccc2[N+](=O)[O-])cc(C(C)(C)C)c1O`, with 9.2% (inactive); and `O=C(O)C1C2C=CC(C2)C1C(=O)NCC1CCCO1` (configuration not stated), with 2.4% (inactive); and `CCCCN(C)Cc1c(O)ccc2c3c(c(=O)oc12)CCC3`, with 9.8% (inactive). Then `O=c1oc2cc(O)cc(O)c2c2c1CCC2`, with 81.6% (active); and `COc1ccc(C2C(C(=O)OC3CCCCC3)=C(C)NC3=C2C(=O)CC(c2ccc(Cl)cc2)C3)cc1OC` (configuration not stated), with 77.5% (active); and `CC1(C)CC(=O)C2=C(C1)Nc1[nH]n(-c3ccccc3)c(=O)c1C2c1cccs1` (configuration not stated), with 50.9% (inactive). For the compound `CC1(C)CC(=O)C(C(C2=C(O)CC(C)(C)CC2=O)c2cccc(O)c2O)C(=O)C1` (configuration not stated), the inhibition is 57% (inactive). For the compound `CC1(C)CC(=O)C2=C(C1)Nc1[nH]n(-c3ccccc3)c(=O)c1C2c1ccccc1Cl` (configuration not stated), the inhibition was 70.6% (active). With `COc1ccc(C2NC(=O)NC(C)=C2C(=O)OC2CCCCCC2)cc1` (configuration not stated) the entry was “inactive”. For `CCCc1cc(=O)oc2cc(OC(C)=O)cc(OC(C)=O)c12`, the inhibition is 77.3% (active). With `CCOC(=O)C1CCC(CN(Cc2ccccc2C)S(=O)(=O)c2cccc(C(F)(F)F)c2)CC1` (configuration not stated) the entry was “inactive”; with `O=C(CSc1nc2ccccc2c(=O)n1CC1CCC(C(=O)NCc2ccccc2Cl)CC1)NC1CCCC1` (configuration not stated), 4.5% (inactive); with `COc1cccc(C(C2C(=O)CC(C)(C)CC2=O)C2C(=O)CC(C)(C)CC2=O)c1`, 53.4% (inactive).

Take `CCOC(=O)c1cccc(N2C(=O)C3C(C2=O)C2C=CC3C23CC3)c1` (configuration not stated): the inhibition is 5.1% (inactive). For the compound `N#CC1=C(SCC(=O)Nc2ccc(Br)cc2)NC(=O)C(C#N)C12CCCCC2` (configuration not stated), the inhibition was 79.2% (active). Then `O=C(CSc1nc2ccccc2c(=O)n1CC1CCC(C(=O)NCc2ccco2)CC1)NCCC1=CCCCC1` (configuration not stated), with 7.9% (inactive); and `CC1(C)CC(=O)C2=C(C1)Nc1[nH]n(-c3ccccc3)c(=O)c1C2c1ccc(F)cc1` (configuration not stated), with 47.8% (inactive); and `CCCCN(C)Cc1c(O)ccc2c(=O)c(-c3ccccc3OC)c(C(F)(F)F)oc12`, with 3.4% (inactive). On to `CC1(C)CC(=O)C2=C(C1)Nc1ncnn1C2c1ccc(OCc2ccccc2)cc1` (configuration not stated), for which the inhibition was 7.5% (inactive). With `CCCCNC(=O)c1cn(CC(C)C)c(=O)c2c1c1ccccc1n2C` the entry was “inactive”; with `COCCOC(=O)C1=C(C)NC2=C(C(=O)C(C(=O)OC)C(C)C2)C1c1cccc(O)c1` (configuration not stated), 4.6% (inactive). As for `CCCOc1ccc(C(=O)CCNC(C(=O)O)C(C)C)cc1` (configuration not stated), the inhibition result is “inactive”. With `O=S(=O)(c1ccc(-c2csc(=Nc3cccc4ccccc34)n2CCCCO)cc1)N1CCCCC1` the entry was “inactive”. On to `CC(C)Cn1cc(C(=O)NCc2ccco2)c2c3ccccc3n(C)c2c1=O`, for which the inhibition entry was “inactive”.

On to `CCOc1cc2c(C(=O)O)cn(CC(C)C)c(=O)c2cc1OCC`, for which the inhibition is 70% (active). With `COc1ccccc1C1Nc2c(C(=O)O)cccc2C2C3CCC(C3)C12` (configuration not stated) the figure was 20.9% (inactive); with `Cc1ccn2c(NC(=O)C(C)(C)Oc3ccc(Cl)cc3)c(-c3cccs3)nc2c1`, 6% (inactive); with `CC1CC(C)CN(C(=O)c2cn(C3CCCC3)c(=O)c3c2c2ccccc2n3C)C1` (configuration not stated), “inactive”.

Regarding `COc1cc(C2C(C(=O)OC3CCCCC3)=C(C)NC3=C2C(=O)CC(C)(C)C3)cc(Cl)c1O` (configuration not stated), the inhibition is 10.9% (inactive).

For `CCOC(=O)C1CCN(C(=O)c2cn(CC(C)C)c(=O)c3cc(OC)c(OC)cc23)CC1`, the inhibition is 11.2% (inactive). For the compound `CCCOCCOC(=O)C1=C(C)NC2=C(C(=O)C(C(=O)OC)C(C)C2)C1c1ccc(C)o1` (configuration not stated), the inhibition was 53.7% (inactive). Regarding `CCc1cc2c(=O)c(Oc3ccccc3)c(C(F)(F)F)oc2cc1OC(C)=O`, the inhibition was 121% (active). Then `CCOC(=O)c1c(NC(=O)C2C3CCC(C3)C2C(=O)O)sc(C)c1-c1ccc(C(C)(C)C)cc1` (configuration not stated), with 63.6% (inactive); and `COc1ccc(OC)c(C2/C(=C(/O)c3ccc(C)cc3)C(=O)C(=O)N2CC(C)C)c1` (configuration not stated), with 86.7% (active); and `COc1cc(C2C(C(=O)OC3CCCC3)=C(C)NC3=C2C(=O)CC(c2ccc(Cl)cc2)C3)ccc1OC(C)=O` (configuration not stated), with 8.8% (inactive). Turning to `CCCOCCOC(=O)C1=C(C)NC2=C(C(=O)C(C(=O)OC)C(C)C2)C1c1cccc(OC)c1` (configuration not stated), the inhibition is 37.6% (inactive). Then `CCCCOc1cc(OCCCC)c2c3c(c(=O)oc2c1)CCC3`, with 92.8% (active); and `COc1cc2c(C(=O)N(C)c3cccc(C(F)(F)F)c3)cn(CC(C)C)c(=O)c2cc1OC`, with “inactive”; and `CCN(C(=O)c1cccc(F)c1)c1ccc(C(O)(C(=O)OC)C(F)(F)F)cc1` (configuration not stated), with 85.1% (active). For `CCOC(=O)c1cnc2cc(Cl)c(OC)cc2c1NCCC1=CCCCC1`, the inhibition was 0.9% (inactive). Regarding `CC(C)C(C(=O)O)N1C(=O)/C(=C/c2ccccn2)SC1=S` (configuration not stated), the inhibition was 90.2% (active).

`COc1ccc(C(C2C(=O)CC(C)(C)CC2=O)C2C(=O)CC(C)(C)CC2=O)cc1OC`: the inhibition is 24.6% (inactive). With `CCCc1cc2c(=O)c(-c3ccc(C(=O)OCC)o3)c(C(=O)OCC)oc2cc1OC` the figure was 7.1% (inactive); with `CCOC(=O)c1cnc2ccc(OC)cc2c1NC1CCCCC1`, 99.3% (active). With `CCc1cc2c(=O)c(Oc3ccccc3)c(C(F)(F)F)oc2cc1OC` the entry was “inactive”; with `CCOc1ccc(C2C(C(=O)OCCOC(C)C)=C(C)NC3=C2C(=O)C(C(=O)OC)C(C)C3)cc1` (configuration not stated), 39.6% (inactive). Then `CCOC(=O)C1C(c2cccc([N+](=O)[O-])c2)NC(=O)NC1(O)C(F)(F)F` (configuration not stated), with “inactive”; and `COC(=O)c1c(-c2cccc(C)c2)csc1NC(=O)C1CCCCC1C(=O)O` (configuration not stated), with 68.9% (active); and `COC(=O)C1C(=O)C2=C(CC1C)NC(C)=C(C(=O)OCCOC(C)C)C2c1ccc(OC)cc1` (configuration not stated), with 76.1% (active). As for `N#CCCN(C(=O)c1cc(Cl)ccc1NS(=O)(=O)c1cccc2nsnc12)C1CCCCC1`, the inhibition is 73% (active). With `CCOC(=O)Oc1ccc2c(=O)c(-c3ccccc3OC)c(C(F)(F)F)oc2c1` the figure was 36.6% (inactive); with `CCOC(=O)c1c(NC(=O)C2C3C=CC(C3)C2C(=O)O)sc2c1CCCCCC2` (configuration not stated), 16.4% (inactive); with `O=C(CSc1nc(-c2ccccc2)nc2c1CCCC2)N1CCCCC1`, 86.8% (active). With `CCCCCCc1cc2c3c(c(=O)oc2cc1OCC(=O)O)CCCC3` the figure was 47.7% (inactive); with `Cc1ccc2nc3c(cc(C(=O)NCc4ccco4)c(=N)n3C3CCCC3)c(=O)n2c1`, “inactive”; with `Cc1cc(C)c(S(=O)(=O)NCC2CCC(C(=O)NCCc3ccc(Cl)cc3)CC2)c(C)c1` (configuration not stated), 18.5% (inactive). Consider `COc1ccc(C(C2C(=O)CC(C)(C)CC2=O)C2C(=O)CC(C)(C)CC2=O)cc1COCC(F)(F)F`, for which the inhibition was 34.1% (inactive).
